The nature of this test: blockers of isoproterenol-driven CNG channel signal – cell-based, HEK293-CNG parental, membrane potential fluorescence, Y1 set, counter-screen for NPY-Y1 potentiator/agonist project (AID 1704).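 Note: 0% = isoproterenol-stimulated DMSO wells and 100% = unstimulated DMSO wells.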 The following applies: isoproterenol cAMP, at 3.6 µM, active compounds read high.

Molecules are shown by their SMILES. The list shows a part of the results. Values without a mark were called inactive. Activity calls are given as the source filed them.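 Rule for the calls: active = inhibition above the mean of stimulated solvent-only control wells plus 3 SD (cut at about 22% in these data); inactive = the rest.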

We go through two compounds from PubChem BioAssay AID1704 (The Scripps Research Institute Molecular Screening Center, 2009).

`CSC1=NP(=S)(SC)N(C)c2nc3n(c21)CCC3` (configuration not stated): the inhibition was 3.97%.

With `Cc1nn(Cc2ccccc2Cl)c(Cl)c1C(=O)OC(C(=O)NC(N)=O)C(C)C` (configuration not stated), the inhibition is 43.1% (active).

The term inhibition denotes the share of the control response that was lost under treatment.
